High-throughput results (PubChem BioAssay)
USP2a block – qHTS Assay for Inhibitors of Ubiquitin-specific Protease USP2a Using CHOP2 as the Reporter | 330,000 compounds, 0.01% hits | USP2 core, Ub-CHOP2 coupled fluorogenic reporter, 485/531 | Ubiquitin carboxyl-terminal hydrolase 2 (Homo sapiens), O75604 | Potency, µM (titrated, usually from 38.3 µM), usual class: inhibitors | AID 463254, 2010
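Cell-free coupled assay: 10nM USP2 core preincubated 30min RT with compound in Tris-HCl pH 8.0/CaCl2/CHAPS buffer, then 25nM Ub-CHOP2 and 25nM reporter substrate; fluorescence (Ex 485/Em 531) read after 60min RT, normalized to NEM inhibition, concentration-response curves fitted.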
Tb PGK inh – qHTS Assay to Find Inhibitors of Phosphoglycerate Kinase | 380,000 compounds, 0.043% hits | Phosphoglycerate kinase, glycosomal (Trypanosoma brucei brucei), P07378 | Potency, µM (series often up to 57.5 µM), usual class: inhibitors | PGK/GAPDH coupled, Kinase-Glo luminescence, 60 min; also: nearly all actives have a fitted effect of over 60% in size
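Recombinant glycosomal PGK reaction used 1,3-bisphosphoglycerate generated in-well by GAPDH (100nM final) in 100mM TEA pH 7.6, 5mM MgCl2, 0.01% Tween-20. After 60 minutes at room temperature, ATP was read by Kinase-Glo Plus luminescence end-point.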
PI4K2A block – qHTS for small molecular inhibitors of PI4K2A; Phosphatidylinositol 4-kinase type 2-alpha (Homo sapiens), Q9BTU6; purified PI4K2A, ADP-Glo luminescence, 1 h; hits give low values; activity change, negative = inhibition, % at 76.9 µM; 420,000 compounds, 0.13% hits; AID 1346378, 2018; in the data active = activity change below about -50%; inconclusive = mostly about -30% to -49%
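ADP-Glo luminescence measured ADP generated by PI4K2A enzyme (4 ug/mL before mixing) with 1.2 mM PI substrate (pre-mix) and 300 microM ATP (pre-mix). Tris pH7.5 buffer with MgCl2, Triton X-100; 1 h reaction at ambient temperature.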
Pin1 inhibitor – qHTS Assay to Find Inhibitors of Pin1; Peptidyl-prolyl cis-trans isomerase NIMA-interacting 1 (Homo sapiens), Q13526; Pin1 FP peptide displacement, HiFluor488, 10 min; Potency, µM (highest dose often 115 µM), usual class: inhibitors; 390,000 compounds, 0.009% hits; AID 504891, 2011; active = well fitted inhibition curve with a large enough effect in the polarisation, with a control signal flat, not every such curve was filed as active; inconclusive = small, poorly fitted or top-dose-only effect, or effect the other way, or a change in a side signal; inactive = no such curve, though single readings can be large or run the other way; the % refers to the polarisation
Target sequence (Q13526 whole entry, looked up): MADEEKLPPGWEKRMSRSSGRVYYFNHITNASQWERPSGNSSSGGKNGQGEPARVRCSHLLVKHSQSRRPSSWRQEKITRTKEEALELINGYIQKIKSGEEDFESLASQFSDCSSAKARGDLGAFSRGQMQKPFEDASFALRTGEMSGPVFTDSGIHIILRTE
Tb PFK inh-1 – qHTS Assay to Find Inhibitors of T. brucei phosphofructokinase. 330,000 compounds, 0.17% hits. AID 485367, 2010. Potency, µM (highest dose often 57.5 µM), hits mostly inhibitors. T. brucei PFK, ADP-Glo luminescence; also: nearly all actives have a fitted effect of over 60% in size
Target sequence (O15648 whole entry, looked up): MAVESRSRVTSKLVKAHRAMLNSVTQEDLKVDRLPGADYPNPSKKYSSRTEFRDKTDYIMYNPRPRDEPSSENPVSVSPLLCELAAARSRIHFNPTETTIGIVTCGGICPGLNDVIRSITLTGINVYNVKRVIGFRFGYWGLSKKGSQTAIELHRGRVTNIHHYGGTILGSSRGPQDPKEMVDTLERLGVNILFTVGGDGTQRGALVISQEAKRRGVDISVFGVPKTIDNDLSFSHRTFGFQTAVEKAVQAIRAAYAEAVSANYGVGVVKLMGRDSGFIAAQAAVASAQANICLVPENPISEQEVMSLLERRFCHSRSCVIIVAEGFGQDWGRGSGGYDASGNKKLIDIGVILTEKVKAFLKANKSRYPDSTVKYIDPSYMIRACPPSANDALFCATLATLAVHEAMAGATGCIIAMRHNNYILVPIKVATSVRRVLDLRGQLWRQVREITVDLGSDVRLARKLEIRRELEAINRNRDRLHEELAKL
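Compounds were pin-transferred as a titration series up to 57 uM into substrate buffer (0.5 mM F6P, 0.1 mM ATP, pH 8.0), then 1.25 nM PFK was added and reactions ran 45 min before ADP-Glo detection.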
TbPFK ATP – Tb PFK orthogonal confirmatory assay using ATP depletion (Kinase-Glo Plus) as an alternative measure of Tb PFK activity: Hit Validation; Tb PFK enzyme, ATP depletion, Kinase-Glo Plus luminescence; 1,100 compounds, 47% hits; shares compounds with Tb PFK inh-1; Potency, µM (titrated, usually from 57.5 µM); calls by dose curve; also: nearly all actives have a fitted effect of over 60% in size
Tb PFK inh-2 – Inhibitors of T. brucei phosphofructokinase: Hit Validation. shares compounds with Tb PFK inh-1. purified T. brucei PFK, ADP-Glo luminescence, 45 min. Potency, µM (series often up to 57.5 µM), usual class: inhibitors. 1,100 compounds, 41% hits. AID 504637, 2011; also: nearly all actives have a fitted effect of over 60% in size
Hits are given with their value; i = inactive; ? = inconclusive; nt = no result given; [ ] = remark or other dose. This is a sample that favours compounds with a hit; in the whole collection about 0.28% have one here. Unless noted, calls follow the shape of the dose curve; as a rule, active = well fitted curve in the direction sought with a large enough effect; inconclusive = small, poorly fitted or top-dose-only effect, or another doubt; inactive = no such curve, though single readings can be large; an effect the other way counts as inactive or inconclusive.

SMILES	USP2a block	Tb PGK inh	PI4K2A block	Pin1 inhibitor	Tb PFK inh-1	TbPFK ATP	Tb PFK inh-2
Cc1ccc(S(=O)(=O)CNC(=S)c2cccc(Cl)c2)cc1	i	i	i	i	?	?	30µM
O=C1OC(c2cccs2)=N/C1=C\c1ccc(-c2ccccc2Cl)o1	i	i	i	?	?	nt	nt
O=C(NCCc1ccc(F)cc1)Nc1ccc([N+](=O)[O-])cc1	i	i	i	i	?	?	?
NS(=O)(=O)c1ccc(NC(=O)Nc2ccc(Cl)cc2)cc1	i	i	i	i	12µM	6µM	11µM
O=C(O)C1C2C=CC(C2)C1C(=O)Nc1ccc(Cl)c(Cl)c1 (stereo unspecified)	i	i	i	i	21.3µM	i	i
O=C(NCc1ccc(Cl)c(Cl)c1)c1ccc2c(c1)OCO2	i	i	i	i	24µM	7.6µM	8.5µM
O=[N+]([O-])c1ccc(NC(=S)NCCc2ccc(F)cc2)cc1	i	i	i	i	i	nt	nt
O=c1c2ccccc2sn1-c1cccc(Cl)c1	nt	i	i	nt	nt	nt	nt
O=[N+]([O-])c1ccc(NCCNc2ccc([N+](=O)[O-])cc2)cc1	nt	i	i	?	nt	nt	nt
CCN(CC)CC(=O)OCC(=O)[C@@]1(O)CC[C@H]2[C@@H]3CCC4=CC(=O)CC[C@]4(C)[C@H]3[C@@H](O)C[C@@]21C	nt	nt	i	nt	nt	nt	nt
COc1ccccc1C(=O)Nc1nnc(-c2ccccc2)s1	i	i	i	i	i	nt	nt
c1ccc(CNCc2nnc(-c3cc4ccccc4[nH]3)s2)cc1	nt	nt	nt	i	nt	nt	nt
CC(=O)N[C@@H](CO)C(=O)N[C@@H](CC(=O)O)C(=O)N[C@@H](CCCCN)C(=O)N1CCC[C@H]1C(=O)O	nt	nt	i	nt	nt	nt	nt
O=c1c2ccccc2sn1-c1nccs1	i	i	i	i	8.49µM	?	?
Cc1ccc(NCc2ccc(O)c3ncccc23)cc1C	i	i	i	i	i	nt	nt
CCN(CC)C(=O)CSc1nnc(CNc2ccc(F)cc2)o1	i	i	i	i	?	nt	nt
O=C(Nc1cccc(Cl)c1)c1cccc(N2C(=O)C3CC=CCC3C2=O)c1 (stereo unspecified)	i	i	i	i	26.9µM	6.01µM	13.5µM
Cc1ccc(N2C(=O)C(Cl)=C(N3CCCCCC3)C2=O)cc1	i	i	i	i	i	nt	nt
CC1=NN(c2ccc(Cl)c(C(=O)O)c2)C(=O)C1	i	i	i	?	i	nt	nt
COc1ccc(C(=O)N(Cc2ccccc2)Cc2cccs2)c(O)c1	nt	nt	nt	i	nt	nt	nt
N=c1ccn(Cc2ccc(Cl)c(Cl)c2)cc1	i	i	i	i	1.7µM	2.4µM	5.4µM
Cc1ccccc1OCc1nnc(SCC(=O)NCc2ccco2)n1C	i	i	i	i	i	nt	nt
Cc1noc(C)c1COc1ccc(C(=O)Nc2ccccc2)cc1	i	i	i	i	i	nt	nt
CCc1ccc(N2C(=O)NC(=O)/C(=C\C=C\c3ccco3)C2=O)cc1	i	i	?	?	?	?	?
N#C/C(C(=O)Nc1ccc(Cl)cc1)=C(/S)Nc1ccccc1	i	i	i	i	9.5µM	15µM	?
SMILES	USP2a block	Tb PGK inh	PI4K2A block	Pin1 inhibitor	Tb PFK inh-1	TbPFK ATP	Tb PFK inh-2
C/C=C/C=C/C(=O)N1CC2(CC(c3cccc(NC(=O)CCCCC)c3)=NO2)C[C@H]1C(N)=O (stereo partly specified)	i	i	i	i	?	?	?
Cc1nc(SCC(=O)c2ccc(F)cc2)n[nH]1	i	i	i	i	21µM	?	?
C/C(C/C(C)=C1/SC(=S)NC1=O)=C1\SC(=S)NC1=O	i	?	i	nt	?	i	?
Cc1cc(NC(=O)Cn2nc([N+](=O)[O-])c(Br)c2C)no1	i	i	i	i	27µM	21µM	?
O=C(NNc1ccc([N+](=O)[O-])cc1)Nc1ccccc1	i	i	i	i	?	19µM	?
Cc1cc2c(s1)c1cnn(Cc3c(F)c(F)c(C)c(F)c3F)c(=O)c1n2C	nt	nt	nt	i	nt	nt	nt
Cc1nc(SCc2ccc(O)c([N+](=O)[O-])c2)n[nH]1	i	i	i	i	i	nt	nt
CC(=O)Nc1cccc(NC(=S)Nc2ccc(F)c(Cl)c2)c1	i	i	i	i	21µM	?	?
Cc1c(-c2ccc(O)cc2)n(Cc2ccc(OCCN3CCCCCC3)cc2)c2ccc(O)cc12	nt	nt	i	nt	nt	nt	nt
NCCCCCc1nnc(SCc2ccc(Cl)c(Cl)c2)o1	i	i	i	i	24µM	13µM	30µM
O=C(NCCS(=O)(=O)N1CCN(c2cccc(Cl)c2)CC1)c1ccc2c(c1)OCO2	i	i	i	i	?	21µM	?
O=C(Nc1ccc(Nc2ccccc2)cc1)c1ccc(Cl)cc1	nt	i	i	i	nt	nt	nt
O=C1OC2(c3ccccc31)c1cc(Br)c(O)c(Br)c1Oc1c2cc(Br)c(O)c1Br	nt	nt	i	nt	nt	nt	nt
O=C(c1cccn(Cc2cccc(Cl)c2)c1=O)N1CCOCC1	i	i	i	i	24µM	21µM	24µM
COc1cccc(OC)c1-c1nn2c(-c3cc(-c4ccccc4)n[nH]3)nnc2s1	?	i	i	?	?	i	?
O=C(COC(=O)c1cccc(N2C(=O)c3ccccc3C2=O)c1)Nc1ccccc1	i	i	i	i	i	nt	nt
CCc1ccc(CNCCc2ccc(F)cc2)cc1	i	i	i	i	i	nt	nt
COc1cc(O)c2c(=O)c3c(O)ccc(O)c3oc2c1	i	i	i	?	?	?	?
Nc1ccccc1SSc1ccccc1N	i	i	?	i	?	8.5µM	13µM
C[C@]12CC[C@H]3[C@@H](CCC4=CC(=O)CC[C@@H]43)[C@@H]1CC[C@@H]2OC(=O)CCC1CCCCC1	nt	nt	i	nt	nt	nt	nt
O=C1CCCC2=C1C1(CCOCC1)N=C(Nc1nc3ccccc3o1)N2	nt	nt	nt	i	nt	nt	nt
O=C1CC(=O)N(Cc2ccco2)C(=S)N1	?	?	?	?	21µM	24µM	?
Cc1ccc(-c2ccc(C3C(C#N)=C(N)Oc4n[nH]c(C)c43)o2)cc1 (stereo unspecified)	i	i	i	?	?	?	i
CC(=O)Nc1ccc(NC(=O)CN2C(=O)CCc3cc(S(=O)(=O)N4CCCCC4)ccc32)cc1	nt	i	i	i	nt	nt	nt
